Assay results taken from PubChem BioAssay (NCATS).
“And” between values parts separate entries of the source, which are not always exact repeats. Equal values may be shown once. Inconclusive results are not listed. The source holds several records for some structures; these can differ, active in one and inactive in another. The source made the active and inactive calls. The call rests on the fitted dose curve; in most records, active means well fitted curve in the direction sought with a large enough effect; inconclusive means small, poorly fitted or top-dose-only effect, or another doubt; inactive means no such curve, though single readings can be large; an effect the other way counts as inactive or inconclusive.

Assays:
[1] = target: Cellular tumor antigen p53 (Homo sapiens) (UniProt P04637); assay: Primary qHTS for small molecule compounds that upregulate eGFP-tagged delta133p53alpha (in N-terminal) cells. (AID 2060322); conditions: NCI-H358 eGFP-delta133p53alpha fluorescence, 24 h; activation: active compounds read high; further: nearly all actives have a fitted effect of over 75% in size; further: potency means the concentration at half of the fitted maximal effect;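 on activation: 0% = DMSO vehicle and 100% = reference activator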
Outline: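 NCI-H358 cells pre-induced 24 h with 10 ng/ml doxycycline to express N-terminal eGFP-delta133p53alpha, then dosed 24 h at 37C without doxycycline; fixed, Hoechst-stained, GFP intensity by laser scanning cytometry, normalized to DMSO (0%) and 57.5 uM 5-azacytidine (100%).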

[2] = target: Aldehyde dehydrogenase, mitochondrial (Homo sapiens) (UniProt P05091); assay: qHTS for Inhibitors of the Aldehyde Dehydrogenase Family (ALDH2) Primary screen (AID 2061308); conditions: ALDH2 enzyme inhibition qHTS, 1536-well; series mostly up to 56 µM;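 further: plate controls were vehicle for no effect and reference inhibitor for full effect; nearly all actives have a fitted effect of over 55% in size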
[3] = target: Retinaldehyde dehydrogenase 3 (Homo sapiens) (UniProt P47895); assay: qHTS for Inhibitors of the Aldehyde Dehydrogenase Family (ALDH1A3) Validation screen (AID 2061312); conditions: ALDH1A3 enzyme inhibition qHTS validation, fluorescence; series mostly up to 84.7 µM; further: on the % scale 0 is the no-effect control and ±100 the full control effect; nearly all actives have a fitted effect of over 45% in size
[4] = target: Retinaldehyde dehydrogenase 3 (Homo sapiens) (UniProt P47895); assay: qHTS for Inhibitors of the Aldehyde Dehydrogenase Family (ALDH1A3) Primary screen (AID 2061315); conditions: ALDH inhibition qHTS; series mostly up to 56 µM;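 further: plate controls were DMSO vehicle for no effect and reference inhibitor for full effect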
[5] = BET inhibitor-based combinations targeting novel dependencies in MECOM-rearranged (r) AML: SET-2 cell line (AID 2202231); conditions: SET-2 AML cells viability, CellTiter-Glo luminescence, 48 h; viability: active compounds read low, concentration not given here; further: nearly all actives have a fitted effect of over 35% in size; further: potency means the concentration at half of the fitted maximal effect;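 on viability: plate controls were DMSO treated cells for no effect and wells without cells for full effect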
Outline: (§1)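 Each compound was tested at eleven concentrations on cells seeded at 500/well. After two days' incubation, ATP-based luminescence reported viability; responses relative to DMSO and blank wells yielded AUC and cell-line-centred Z-AUC.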

[6] = BET inhibitor-based combinations targeting novel dependencies in MECOM-rearranged (r) AML: OCI-AML3 cell line (AID 2202232); conditions: CellTiter-Glo luminescence, 48 h; Potency: OCI-AML3 viability; series mostly up to 46 µM; further: nearly all actives have a fitted effect of over 35% in size; further: potency means the concentration at half of the fitted maximal effect
Outline: as §1

[7] = BET inhibitor-based combinations targeting novel dependencies in MECOM-rearranged (r) AML: MV-4-11 cell line (AID 2202233); conditions: MV-4-11 AML viability, CellTiter-Glo luminescence, 48 h; series mostly up to 46 µM; further: nearly all actives have a fitted effect of over 45% in size; further: potency means the concentration at half of the fitted maximal effect
Outline: (§2)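 First, 500 cells per well were seeded; next, drugs were pinned as 11-point doses; then plates sat 48 hr in the incubator; finally CellTiter-Glo was added and luminescence read, with AUC and Z-AUC computed.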

[8] = BET inhibitor-based combinations targeting novel dependencies in MECOM-rearranged (r) AML: HNT-34 cell line (AID 2202234); conditions: HNT-34 AML viability, CellTiter-Glo luminescence, 48 h; series mostly up to 46 µM; further: nearly all actives have a fitted effect of over 35% in size; further: potency means the concentration at half of the fitted maximal effect
Outline: as §2

[9] = BET inhibitor-based combinations targeting novel dependencies in MECOM-rearranged (r) AML: UCSD-AML1 cell line (AID 2202235); conditions: UCSD-AML1 AML cells viability, CellTiter-Glo, 48 h; series mostly up to 46 µM; further: nearly all actives have a fitted effect of over 40% in size; further: potency means the concentration at half of the fitted maximal effect
Outline: as §2

[10] = BET inhibitor-based combinations targeting novel dependencies in MECOM-rearranged (r) AML: AML-191 cell line (AID 2202236; further: nearly all actives have a fitted effect of over 35% in size; further: potency means the concentration at half of the fitted maximal effect); conditions: AML-191 viability, CellTiter-Glo luminescence, 48 h; series mostly up to 46 µM
Outline: as §1

[11] = BET inhibitor-based combinations targeting novel dependencies in MECOM-rearranged (r) AML: AML-194 cell line (AID 2202237; further: nearly all actives have a fitted effect of over 40% in size; further: potency means the concentration at half of the fitted maximal effect); conditions: AML-194 (MECOM-r AML) viability, CellTiter-Glo, 48 h; series mostly up to 46 µM
Outline: as §1

[12] = target: Cellular tumor antigen p53 (Homo sapiens) (UniProt P04637); assay: Primary qHTS for small molecule compounds that upregulate eGFP-tagged delta133p53alpha (in C-terminal) cells. (AID 2060324); conditions: NCI-H358 delta133p53alpha-eGFP (C-terminal tag), GFP fluorescence imaging, 24 h; series mostly up to 57.5 µM; further: potency means the concentration at half of the fitted maximal effect
Outline: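 NCI-H358 cells pre-induced 24 h with 100 ng/ml doxycycline to express delta133p53alpha-eGFP, then dosed in doxycycline-free medium for 24 h at 37C. Fixed, Hoechst-stained; GFP intensity by laser scanning cytometry, normalized to DMSO wells.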

Sequence of Cellular tumor antigen p53 (Homo sapiens) (P04637 whole entry, looked up): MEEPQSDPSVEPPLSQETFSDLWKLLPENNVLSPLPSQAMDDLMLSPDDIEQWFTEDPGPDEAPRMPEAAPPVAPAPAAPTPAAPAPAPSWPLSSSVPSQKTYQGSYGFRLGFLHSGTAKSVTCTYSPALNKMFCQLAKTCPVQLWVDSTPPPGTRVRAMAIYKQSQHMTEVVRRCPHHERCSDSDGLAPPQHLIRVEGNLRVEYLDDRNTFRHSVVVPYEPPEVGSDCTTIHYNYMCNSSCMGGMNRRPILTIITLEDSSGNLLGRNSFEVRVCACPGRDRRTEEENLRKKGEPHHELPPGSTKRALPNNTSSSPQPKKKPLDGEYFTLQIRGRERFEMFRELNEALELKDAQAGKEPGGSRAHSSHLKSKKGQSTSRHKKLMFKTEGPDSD

c1ccc2c(CCNc3ccc(Nc4ccncc4)cc3)c[nH]c2c1
inactive: activation [1] -5.73% | Potency [2] | Potency [3] | Potency [4]
active: Potency [1] 30.6 µM | Potency [5] 10.5 µM | Potency [6] 1.32 µM | Potency [7] 0.934 µM | Potency [8] 2.95 µM | Potency [9] 3.72 µM | Potency [10] 10.5 µM | Potency [11] 3.32 µM

COc1cc(N2CCC(O)CC2)ccc1Nc1cc(Nc2ccccc2S(=O)(=O)C(C)C)c2cc[nH]c2n1
inactive: activation [1] -59.5% | Potency [2]
active: Potency [1] 16.6 µM | Potency [6] 18.6 µM | Potency [7] 18.6 µM | Potency [8] 18.6 µM | Potency [9] 26.3 µM | Potency [10] 16.6 µM

Fc1cc(-c2cccc3ncc(-c4cnn(C5CCNCC5)c4)nc23)cc(F)c1CN1CCOCC1
active: Potency [1] 27.3 µM | Potency [5] 4.68 µM | Potency [6] 11.8 µM | Potency [7] 0.934 µM | Potency [8] 2.35 µM | Potency [9] 3.32 µM | Potency [11] 6.61 µM
inactive: activation [1] -17.4% | Potency [2] | Potency [4]

COc1ccc(-c2cc3nccn3c(Nc3ncccc3C(N)=O)n2)cc1OC
active: Potency [1] 4.78 µM | Potency [7] 0.372 µM | Potency [9] 6.61 µM | Potency [10] 8.33 µM
inactive: activation [1] 14.1% | Potency [2] | Potency [4]

Nc1nc(NCCNc2ncc(-n3ccnc3)c(-c3ccc(Cl)cc3Cl)n2)ccc1[N+](=O)[O-]
inactive: activation [1] -14% | Potency [2] | Potency [4] | viability [5] 116% | Potency [6] | Potency [11]
active: Potency [1] 8.49 µM | Potency [7] 8.33 µM | Potency [8] 4.17 µM

Cc1ccc(NC(=O)C2(c3ccc4c(c3)OC(F)(F)O4)CC2)nc1-c1cccc(C(=O)O)c1
inactive: activation [1] -10.5% | Potency [2] | Potency [3] | Potency [4] | viability [5] 94.8% | Potency [6] | Potency [8] | Potency [9] | Potency [10]
active: Potency [1] 0.153 µM

Cn1c(=O)c(-c2c(Cl)cccc2Cl)cc2cnc(Nc3cccc(C(=O)O)c3)nc21
inactive: activation [1] 29.6% | Potency [2] | Potency [3] | Potency [4] | viability [5] 116% | Potency [9] | Potency [10] | Potency [11]
active: Potency [1] 12 µM | Potency [6] 0.235 µM

COC(=O)C1=C(C)NC(C)=C(C(=O)OC)C1c1ccccc1[N+](=O)[O-]
inactive: activation [1] -16.4% and -36.9% | Potency [12]

N#C/C(=C\c1ccc(O)c(O)c1)C(=O)NCCc1ccccc1
inactive: activation [1] -26.1% | Potency [12]

Clc1ccccc1CN1CCc2sccc2C1
inactive: activation [1] 16.7% | viability [5] 111% | Potency [6] | Potency [8] | Potency [9] | Potency [10] | Potency [11]
active: Potency [1] 17.2 µM

Brc1c(Br)c(Br)c2n[nH]nc2c1Br
inactive: activation [1] -52.8% | Potency [12]

O=C(NCC1CCCCN1)c1cc(OCC(F)(F)F)ccc1OCC(F)(F)F (stereo unspecified)
active: Potency [1] 27.3 µM
inactive: activation [1] 9.6% | viability [5] 112% | Potency [7] | Potency [8] | Potency [10] | Potency [11]

NNc1nncc2ccccc12
inactive: activation [1] 19.2% and 11.4% and 5.29% | Potency [12]

N#C/C(=C\c1ccc(O)c(O)c1)C(=O)c1ccc(O)c(O)c1
inactive: activation [1] -3.67% | Potency [12]

O=C1N=C(O)CN1/N=C/c1ccc(-c2ccc([N+](=O)[O-])cc2)o1
inactive: activation [1] 5.02% and 6.04% | Potency [12]

CCCCCCCCCC(=O)NC(CN1CCOCC1)[C@H](O)c1ccccc1 (stereo partly specified)
inactive: activation [1] -7.14% | Potency [12]

O=c1cc(-c2ccccc2)oc2c(O)c(O)ccc12
inactive: activation [1] -43.5% | Potency [12]

C=CCN1CCc2c(cc(O)c(O)c2Cl)C(c2ccccc2)C1 (stereo unspecified)
inactive: activation [1] -14.2% | Potency [12]

C[C@H]1c2cccc(O)c2C(O)=C2C(=O)[C@]3(O)C(O)=C(C(N)=O)C(=O)[C@@H](N(C)C)[C@@H]3[C@@H](O)[C@@H]21
active: Potency [1] 15.5 µM and 2.73 µM | Potency [8] 18.6 µM | Potency [10] 26.3 µM | Potency [11] 23.5 µM
inactive: activation [1] -2.21%

O=C(OCCN1CCOCC1)C1(c2ccccc2)CCCCC1
inactive: activation [1] -19.6% | Potency [12]

C[n+]1cc2c3c(ccc2c2ccc4cc5c(cc4c21)OCO5)OCO3
active: Potency [1] 1.9 µM and 2.39 µM | Potency [12] 7.57 µM

CC(C)[C@H](C(=O)Nc1ccc(C(=O)NO)cc1)c1ccccc1
active: Potency [1] 30.6 µM | Potency [6] 0.742 µM | Potency [7] 0.372 µM | Potency [8] 0.833 µM | Potency [9] 0.833 µM | Potency [10] 0.662 µM | Potency [11] 0.833 µM
inactive: activation [1] 66.7%
